Experiment [1] deals with Tyrosine-protein kinase CSK (Homo sapiens) (UniProt P41240). Particulars: at 1 µM.
Experiment [2] concerns the target T1, Discoidin domain-containing receptor 2 (Homo sapiens) (UniProt Q16832).
T1 sequence (whole entry): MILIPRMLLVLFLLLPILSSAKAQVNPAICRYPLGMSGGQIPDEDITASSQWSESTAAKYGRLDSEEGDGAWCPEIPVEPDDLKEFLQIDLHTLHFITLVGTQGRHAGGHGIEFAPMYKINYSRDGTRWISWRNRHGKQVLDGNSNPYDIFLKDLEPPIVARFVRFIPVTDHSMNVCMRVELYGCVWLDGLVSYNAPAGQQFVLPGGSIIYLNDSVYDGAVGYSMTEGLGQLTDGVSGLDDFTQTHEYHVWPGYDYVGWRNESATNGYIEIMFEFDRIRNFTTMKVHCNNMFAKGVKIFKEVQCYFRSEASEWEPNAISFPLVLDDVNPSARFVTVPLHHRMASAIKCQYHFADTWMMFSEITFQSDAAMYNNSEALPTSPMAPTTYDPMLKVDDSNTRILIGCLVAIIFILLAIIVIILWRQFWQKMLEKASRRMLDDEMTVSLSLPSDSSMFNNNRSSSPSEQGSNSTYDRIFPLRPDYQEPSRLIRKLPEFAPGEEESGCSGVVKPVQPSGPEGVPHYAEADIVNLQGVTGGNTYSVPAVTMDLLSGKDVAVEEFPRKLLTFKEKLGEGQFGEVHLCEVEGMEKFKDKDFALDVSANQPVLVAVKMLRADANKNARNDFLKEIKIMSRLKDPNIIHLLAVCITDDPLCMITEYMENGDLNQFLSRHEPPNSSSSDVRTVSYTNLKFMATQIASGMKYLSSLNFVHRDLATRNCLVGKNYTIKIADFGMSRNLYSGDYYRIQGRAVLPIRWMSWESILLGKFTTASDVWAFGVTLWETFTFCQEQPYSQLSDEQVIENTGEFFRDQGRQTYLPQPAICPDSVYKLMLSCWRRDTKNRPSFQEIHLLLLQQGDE
Particulars: at 0.1 µM.

Experiment [3] has as its target T1, Discoidin domain-containing receptor 2 (Homo sapiens). Particulars: at 1 µM.
Experiment [4] addresses Epidermal growth factor receptor (Homo sapiens) (UniProt P00533). The conditions noted are these: at 0.1 µM.
Experiment [5] has the same target. Particulars: at 1 µM.
Experiment [6] relates to Epidermal growth factor receptor (Homo sapiens), P00533 [L858R]. Particulars: at 0.1 µM.
Experiment [7] shares this test system. Particulars: at 1 µM.
The test system of experiment [8] is Epidermal growth factor receptor (Homo sapiens), P00533 [L861Q]. The conditions noted are these: at 0.1 µM.
Sequence of Epidermal growth factor receptor (Homo sapiens), P00533 [L861Q] (P00533 whole entry L861Q): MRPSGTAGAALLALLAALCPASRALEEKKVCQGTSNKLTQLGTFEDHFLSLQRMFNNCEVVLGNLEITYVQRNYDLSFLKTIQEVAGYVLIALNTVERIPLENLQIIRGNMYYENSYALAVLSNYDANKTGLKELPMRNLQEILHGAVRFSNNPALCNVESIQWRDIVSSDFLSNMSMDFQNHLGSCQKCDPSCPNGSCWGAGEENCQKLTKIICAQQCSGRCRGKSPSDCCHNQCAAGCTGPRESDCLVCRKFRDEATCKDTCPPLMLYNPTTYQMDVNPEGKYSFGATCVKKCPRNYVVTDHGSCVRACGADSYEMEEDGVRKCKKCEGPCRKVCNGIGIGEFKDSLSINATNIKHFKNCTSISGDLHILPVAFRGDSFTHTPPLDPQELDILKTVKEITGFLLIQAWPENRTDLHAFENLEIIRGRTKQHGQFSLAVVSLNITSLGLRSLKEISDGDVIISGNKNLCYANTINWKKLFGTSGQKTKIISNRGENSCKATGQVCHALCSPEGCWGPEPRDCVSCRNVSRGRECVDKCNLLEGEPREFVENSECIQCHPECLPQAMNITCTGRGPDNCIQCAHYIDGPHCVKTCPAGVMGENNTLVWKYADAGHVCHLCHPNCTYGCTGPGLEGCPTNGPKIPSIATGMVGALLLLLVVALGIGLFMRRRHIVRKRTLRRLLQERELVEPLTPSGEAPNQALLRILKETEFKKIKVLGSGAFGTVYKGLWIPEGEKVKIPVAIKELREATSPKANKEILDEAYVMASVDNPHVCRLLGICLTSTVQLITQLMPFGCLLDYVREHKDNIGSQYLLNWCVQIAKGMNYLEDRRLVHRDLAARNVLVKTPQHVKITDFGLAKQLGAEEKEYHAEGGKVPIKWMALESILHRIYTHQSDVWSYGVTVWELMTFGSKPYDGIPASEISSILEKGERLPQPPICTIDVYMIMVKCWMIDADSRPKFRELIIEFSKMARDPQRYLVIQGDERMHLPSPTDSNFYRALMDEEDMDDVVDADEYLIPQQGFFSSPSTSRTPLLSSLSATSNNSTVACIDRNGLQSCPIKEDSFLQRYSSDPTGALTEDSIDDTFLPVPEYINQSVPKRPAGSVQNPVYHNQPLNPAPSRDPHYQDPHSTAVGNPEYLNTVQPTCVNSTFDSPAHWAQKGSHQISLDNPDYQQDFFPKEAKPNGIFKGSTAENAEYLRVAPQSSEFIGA
The test system is the same in experiment [9]. Particulars: at 1 µM.
Experiment [10] relates to Epidermal growth factor receptor (Homo sapiens), P00533 [T790M]. The conditions noted are these: at 0.1 µM.
Sequence of Epidermal growth factor receptor (Homo sapiens), P00533 [T790M] (P00533 whole entry T790M): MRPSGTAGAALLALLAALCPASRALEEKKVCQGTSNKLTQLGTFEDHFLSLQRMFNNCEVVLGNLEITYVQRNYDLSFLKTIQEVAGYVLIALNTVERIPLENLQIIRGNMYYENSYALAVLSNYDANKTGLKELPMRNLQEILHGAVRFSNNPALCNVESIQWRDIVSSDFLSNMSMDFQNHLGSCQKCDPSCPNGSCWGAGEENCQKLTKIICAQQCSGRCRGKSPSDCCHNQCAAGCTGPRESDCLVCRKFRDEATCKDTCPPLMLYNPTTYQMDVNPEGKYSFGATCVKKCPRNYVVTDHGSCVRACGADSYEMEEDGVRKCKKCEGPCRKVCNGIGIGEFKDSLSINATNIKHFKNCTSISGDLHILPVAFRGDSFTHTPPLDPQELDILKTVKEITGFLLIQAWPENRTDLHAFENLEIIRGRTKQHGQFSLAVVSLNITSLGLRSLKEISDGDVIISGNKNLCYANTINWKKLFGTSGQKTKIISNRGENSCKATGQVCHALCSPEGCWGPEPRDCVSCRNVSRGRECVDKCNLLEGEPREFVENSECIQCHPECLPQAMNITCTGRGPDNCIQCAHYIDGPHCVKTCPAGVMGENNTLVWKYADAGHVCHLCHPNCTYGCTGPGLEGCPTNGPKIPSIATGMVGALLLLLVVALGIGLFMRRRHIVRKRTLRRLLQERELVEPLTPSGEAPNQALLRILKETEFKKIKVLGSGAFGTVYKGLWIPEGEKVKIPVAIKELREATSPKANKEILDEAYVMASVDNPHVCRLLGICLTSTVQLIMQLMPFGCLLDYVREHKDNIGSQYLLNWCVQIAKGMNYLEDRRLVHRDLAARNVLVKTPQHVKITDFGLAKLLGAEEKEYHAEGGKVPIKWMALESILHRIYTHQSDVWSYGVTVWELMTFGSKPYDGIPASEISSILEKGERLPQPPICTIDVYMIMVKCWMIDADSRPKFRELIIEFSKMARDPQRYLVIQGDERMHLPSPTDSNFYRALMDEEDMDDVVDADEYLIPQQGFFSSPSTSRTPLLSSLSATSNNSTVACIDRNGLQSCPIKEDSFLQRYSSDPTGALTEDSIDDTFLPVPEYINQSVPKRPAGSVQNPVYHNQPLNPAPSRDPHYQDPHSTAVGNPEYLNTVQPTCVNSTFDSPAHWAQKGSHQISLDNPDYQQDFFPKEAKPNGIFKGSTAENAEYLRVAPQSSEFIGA
For experiment [11] the test system is unchanged. Particulars: at 1 µM.
The test system of experiment [12] is Epidermal growth factor receptor (Homo sapiens), P00533 [L858R,T790M]. Particulars: at 0.1 µM.
Sequence of Epidermal growth factor receptor (Homo sapiens), P00533 [L858R,T790M] (P00533 whole entry T790M/L858R, looked up): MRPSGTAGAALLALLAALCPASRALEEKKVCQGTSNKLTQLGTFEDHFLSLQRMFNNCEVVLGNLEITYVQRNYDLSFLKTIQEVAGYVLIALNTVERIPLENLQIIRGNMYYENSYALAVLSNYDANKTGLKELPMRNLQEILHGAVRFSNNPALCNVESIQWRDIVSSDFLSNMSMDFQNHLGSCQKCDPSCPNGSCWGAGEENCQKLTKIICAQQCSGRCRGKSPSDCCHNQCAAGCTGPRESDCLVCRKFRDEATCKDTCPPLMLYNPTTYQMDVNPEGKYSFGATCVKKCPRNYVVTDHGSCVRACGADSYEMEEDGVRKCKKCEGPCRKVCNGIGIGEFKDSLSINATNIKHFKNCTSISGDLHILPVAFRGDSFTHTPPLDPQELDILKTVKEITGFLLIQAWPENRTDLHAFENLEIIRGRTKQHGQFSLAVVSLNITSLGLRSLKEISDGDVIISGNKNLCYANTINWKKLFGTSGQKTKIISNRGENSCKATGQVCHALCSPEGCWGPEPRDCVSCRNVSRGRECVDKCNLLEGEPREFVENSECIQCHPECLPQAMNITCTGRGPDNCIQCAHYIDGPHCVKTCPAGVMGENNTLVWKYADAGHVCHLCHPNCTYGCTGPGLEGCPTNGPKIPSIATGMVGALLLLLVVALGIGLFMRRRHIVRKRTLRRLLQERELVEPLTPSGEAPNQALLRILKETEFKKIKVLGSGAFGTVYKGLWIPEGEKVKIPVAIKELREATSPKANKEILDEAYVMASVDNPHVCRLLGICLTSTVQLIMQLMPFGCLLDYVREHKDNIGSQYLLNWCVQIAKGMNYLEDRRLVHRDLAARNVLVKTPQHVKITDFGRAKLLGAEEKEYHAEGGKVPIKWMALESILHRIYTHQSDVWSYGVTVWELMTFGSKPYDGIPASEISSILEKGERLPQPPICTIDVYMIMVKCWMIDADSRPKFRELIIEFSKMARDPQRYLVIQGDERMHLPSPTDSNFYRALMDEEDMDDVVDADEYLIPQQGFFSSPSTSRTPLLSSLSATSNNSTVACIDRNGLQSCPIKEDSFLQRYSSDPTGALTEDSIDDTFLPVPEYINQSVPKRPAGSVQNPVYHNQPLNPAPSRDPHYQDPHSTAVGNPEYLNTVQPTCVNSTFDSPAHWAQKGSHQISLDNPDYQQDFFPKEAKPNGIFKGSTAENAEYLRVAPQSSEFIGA
Experiment [13] shares this test system. The conditions noted are these: at 1 µM.
The target in experiment [14] is Ephrin type-A receptor 2 (Homo sapiens) (UniProt P29317). The conditions noted are these: at 0.1 µM.
For experiment [15] the target is unchanged. Particulars: at 1 µM.
Experiment [16] addresses T2, Ephrin type-A receptor 3 (Homo sapiens) (UniProt P29320).
T2 sequence (whole entry): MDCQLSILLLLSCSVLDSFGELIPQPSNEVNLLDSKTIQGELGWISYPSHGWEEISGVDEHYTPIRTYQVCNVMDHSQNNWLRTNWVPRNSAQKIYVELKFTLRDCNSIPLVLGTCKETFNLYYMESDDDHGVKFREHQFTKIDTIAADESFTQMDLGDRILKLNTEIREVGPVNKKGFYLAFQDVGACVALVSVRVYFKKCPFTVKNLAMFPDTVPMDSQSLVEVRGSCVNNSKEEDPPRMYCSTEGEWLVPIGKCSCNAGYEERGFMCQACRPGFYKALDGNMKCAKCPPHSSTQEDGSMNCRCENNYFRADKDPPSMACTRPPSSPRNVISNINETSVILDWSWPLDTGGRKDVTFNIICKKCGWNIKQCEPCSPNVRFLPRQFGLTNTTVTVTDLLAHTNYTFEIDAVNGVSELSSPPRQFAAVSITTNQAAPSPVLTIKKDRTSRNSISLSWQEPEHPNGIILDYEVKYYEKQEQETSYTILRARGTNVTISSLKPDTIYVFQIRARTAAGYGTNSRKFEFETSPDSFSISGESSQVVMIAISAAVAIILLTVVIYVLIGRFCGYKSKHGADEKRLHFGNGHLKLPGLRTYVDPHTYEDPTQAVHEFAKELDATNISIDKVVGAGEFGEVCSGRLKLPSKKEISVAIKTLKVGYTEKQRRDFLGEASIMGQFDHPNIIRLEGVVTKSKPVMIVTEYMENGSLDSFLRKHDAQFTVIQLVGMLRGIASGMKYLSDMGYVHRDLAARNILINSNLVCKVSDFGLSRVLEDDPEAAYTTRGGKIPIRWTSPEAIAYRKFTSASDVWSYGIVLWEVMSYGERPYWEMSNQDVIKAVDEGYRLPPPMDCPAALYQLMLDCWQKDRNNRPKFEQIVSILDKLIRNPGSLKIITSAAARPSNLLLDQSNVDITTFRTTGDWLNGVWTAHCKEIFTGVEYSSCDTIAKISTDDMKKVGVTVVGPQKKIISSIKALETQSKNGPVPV
Particulars: at 0.1 µM.

In experiment [17] the target is T2, Ephrin type-A receptor 3 (Homo sapiens). Particulars: at 1 µM.
The target in experiment [18] is Ephrin type-A receptor 4 (Homo sapiens) (UniProt P54764). Particulars: at 0.1 µM.
The target is the same in experiment [19]. The conditions noted are these: at 1 µM.
For experiment [20], the target named is T3, Ephrin type-B receptor 2 (Homo sapiens) (UniProt P29323).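 Also: reported as mean inhibition of EPHB2, from the GSK PKIS dataset.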
T3 sequence (whole entry): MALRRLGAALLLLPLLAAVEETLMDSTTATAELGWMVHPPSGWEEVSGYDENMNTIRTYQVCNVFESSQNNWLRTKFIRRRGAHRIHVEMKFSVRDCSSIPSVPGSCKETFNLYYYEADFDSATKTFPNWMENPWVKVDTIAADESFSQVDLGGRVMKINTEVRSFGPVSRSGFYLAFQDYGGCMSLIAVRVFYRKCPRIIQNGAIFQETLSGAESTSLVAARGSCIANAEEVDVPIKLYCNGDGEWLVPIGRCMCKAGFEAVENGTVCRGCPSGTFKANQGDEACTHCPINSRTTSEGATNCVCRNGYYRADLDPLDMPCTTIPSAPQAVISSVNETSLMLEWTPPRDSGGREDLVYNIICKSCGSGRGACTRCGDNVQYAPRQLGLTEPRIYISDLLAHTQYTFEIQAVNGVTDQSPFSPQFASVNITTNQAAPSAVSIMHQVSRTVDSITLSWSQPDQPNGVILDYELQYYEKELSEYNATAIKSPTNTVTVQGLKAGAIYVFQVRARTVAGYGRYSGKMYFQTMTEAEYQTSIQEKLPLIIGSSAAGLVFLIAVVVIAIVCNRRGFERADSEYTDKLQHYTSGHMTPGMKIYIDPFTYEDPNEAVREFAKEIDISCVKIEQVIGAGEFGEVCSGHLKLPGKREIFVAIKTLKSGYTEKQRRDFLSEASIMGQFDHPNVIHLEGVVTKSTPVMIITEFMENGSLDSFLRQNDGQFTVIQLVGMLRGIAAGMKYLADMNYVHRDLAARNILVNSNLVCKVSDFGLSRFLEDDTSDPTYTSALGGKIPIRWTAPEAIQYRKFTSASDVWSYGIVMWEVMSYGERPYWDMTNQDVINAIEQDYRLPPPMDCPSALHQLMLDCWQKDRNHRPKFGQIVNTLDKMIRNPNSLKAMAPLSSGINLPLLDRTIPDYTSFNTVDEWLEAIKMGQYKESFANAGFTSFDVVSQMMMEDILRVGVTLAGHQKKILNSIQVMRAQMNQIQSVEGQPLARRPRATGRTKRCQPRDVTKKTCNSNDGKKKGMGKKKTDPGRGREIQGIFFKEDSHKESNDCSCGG
The conditions noted are these: at 0.1 µM.

Structures are written as SMILES.

Sequence of Epidermal growth factor receptor (Homo sapiens) (P00533 whole entry): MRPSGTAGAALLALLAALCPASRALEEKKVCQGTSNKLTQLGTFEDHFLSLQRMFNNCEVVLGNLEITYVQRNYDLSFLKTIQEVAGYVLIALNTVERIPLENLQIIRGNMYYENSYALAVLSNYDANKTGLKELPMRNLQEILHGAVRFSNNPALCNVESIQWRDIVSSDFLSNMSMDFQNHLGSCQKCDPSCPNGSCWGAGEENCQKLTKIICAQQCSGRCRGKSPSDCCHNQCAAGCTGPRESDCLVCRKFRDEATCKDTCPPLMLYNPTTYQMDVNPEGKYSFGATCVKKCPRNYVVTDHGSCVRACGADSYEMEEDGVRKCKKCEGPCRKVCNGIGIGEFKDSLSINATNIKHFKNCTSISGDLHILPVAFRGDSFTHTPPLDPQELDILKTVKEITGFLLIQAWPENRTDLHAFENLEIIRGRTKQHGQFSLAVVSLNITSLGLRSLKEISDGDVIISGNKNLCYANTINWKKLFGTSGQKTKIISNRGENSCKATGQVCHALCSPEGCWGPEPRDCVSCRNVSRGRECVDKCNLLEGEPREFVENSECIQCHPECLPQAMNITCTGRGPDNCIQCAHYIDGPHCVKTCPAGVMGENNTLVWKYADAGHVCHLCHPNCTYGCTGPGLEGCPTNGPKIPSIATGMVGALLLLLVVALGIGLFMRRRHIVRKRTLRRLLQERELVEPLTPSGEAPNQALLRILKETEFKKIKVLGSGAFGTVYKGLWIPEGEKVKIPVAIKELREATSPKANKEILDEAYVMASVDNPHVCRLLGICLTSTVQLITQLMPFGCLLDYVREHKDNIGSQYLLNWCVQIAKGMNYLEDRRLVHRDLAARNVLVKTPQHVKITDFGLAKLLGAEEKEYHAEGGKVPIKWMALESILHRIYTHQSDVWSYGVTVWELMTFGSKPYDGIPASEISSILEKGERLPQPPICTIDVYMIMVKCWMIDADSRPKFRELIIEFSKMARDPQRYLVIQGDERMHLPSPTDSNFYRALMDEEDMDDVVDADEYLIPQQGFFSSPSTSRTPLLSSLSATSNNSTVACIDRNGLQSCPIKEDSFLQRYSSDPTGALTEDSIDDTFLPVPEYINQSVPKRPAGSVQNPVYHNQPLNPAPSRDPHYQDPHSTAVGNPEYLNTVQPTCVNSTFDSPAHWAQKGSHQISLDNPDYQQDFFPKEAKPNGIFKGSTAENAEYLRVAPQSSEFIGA

Usually inhibition stands for the drop in the measured response relative to a control, in per cent. As for `Cc1cc(O)cc(C)c1/C=C/c1cncc(-c2nn[nH]n2)c1`, the inhibition in [1] was 43.4%; in experiment [2] it was 1.73%; in [3], 6.08%; in experiment [4], -1.53%; in [5], 15.8%; in [6], 10.4%. The inhibition in experiment [7] worked out at 56.9%; in [8] it was 3.95%; in experiment [9], 21.2%; in experiment [10] it was 2.17%; in [11], 3.37%; in experiment [12], 2.15%. Also, the inhibition in [13] stood at 2.05%; in [14] it was 39.5%; in [15], 84.4%; in experiment [16], 12.4%; in [17] it was 34.8%; in experiment [18], 37.4%. In addition, the inhibition turned out to be 87.6% in experiment [19] and 15.1% in [20].
For the molecule `CS(=O)(=O)Nc1ccc(N/C=C2\C(=O)Nc3ccccc32)cc1`, the inhibition in experiment [1] was -6.43%; in experiment [2] it was 0.64%; in experiment [3] it was 0.83%; in experiment [4] it was 0.27%; in experiment [5], 1.45%; in experiment [6], -0.02%. For the same molecule, the inhibition in experiment [7] is -5.94%; in [8] it was 0.35%; in experiment [9], -1.41%; in experiment [10], -1.68%; in [11], -1.95%; in experiment [12] it was 0.26%. Further, the inhibition was -4.58% in experiment [13]; -2.34% in experiment [14]; -1.5% in [15]; -5.95% in [16]; -4.36% in experiment [17]; -6.81% in experiment [18]. The inhibition is -2.53% in experiment [19] and -6.42% in experiment [20].
With `CC(=O)Nc1cccc(C#Cc2cncnc2Nc2ccc(OCc3cccc(F)c3)c(Cl)c2)n1`, the inhibition in [1] came to 3.91%; in experiment [2], 2.33%; in experiment [3], 1.71%; in [4], 69.5%; in experiment [5], 77.7%; in experiment [6], 24.8%. For the same molecule, the inhibition in experiment [7] was 72.5%; in experiment [8], 29.1%; in experiment [9] it was 55.6%; in experiment [10], 0.03%; in experiment [11] it was 9.1%; in experiment [12] it was -2.43%. In addition, the inhibition in experiment [13] was determined as 3.75%; in experiment [14], 2.75%; in [15], 1.53%; in experiment [16], 0.44%; in experiment [17], 0.58%; in experiment [18] it was 1.13%. In addition, the values for the inhibition in experiment [19] and in experiment [20] were 5.16% and -1.46%, respectively.
`COc1cc(C)c(NC(=O)CN(C)C)cc1Nc1nc(Nc2cccc(F)c2C(N)=O)c2cc[nH]c2n1`: the inhibition was -0.35% in experiment [1]; 2.03% in experiment [2]; 0.4% in experiment [3]; -1.1% in experiment [4]; 5.3% in experiment [5]; 1.75% in experiment [6]. The inhibition in [7] came out at 6.19%; in experiment [8], 2.96%; in [9], 5%; in experiment [10], 5.98%; in [11], 30.3%; in experiment [12], 14.3%. Besides, the inhibition in experiment [13] is 54.2%; in [14], 0.91%; in [15], -1.18%; in experiment [16], 3.57%; in experiment [17], 1.85%; in [18], 6.35%. Also, the inhibition in experiment [19] is -1.05%; in experiment [20], 4.98%.
`CC1=C(C(=O)Nc2ccc3[nH]ncc3c2)C(c2ccc(F)cc2)NC(=O)N1` (stereo not given): the inhibition in experiment [1] is 1.35%; in experiment [2], 0.44%; in [3], 0.08%; in [4] it was -0.6%; in [5] it was 1.27%; in [6] it was 3.85%. Besides, the inhibition in [7] was 4.77%; in [8] it was 2.31%; in experiment [9], 1.33%; in experiment [10] it was 0.71%; in experiment [11], 0.87%; in [12], -2.35%. Also, the inhibition in [13] is -1.39%; in experiment [14], -2.91%; in experiment [15], -2.18%; in experiment [16], 2.51%; in [17], 2.14%; in [18], 4.19%. The results for the inhibition in experiment [19] and in experiment [20] were 4.52% and 2.76%, respectively.

These data come from ChEMBL document CHEMBL1961873, “Compounds: GSK PKIS; Assays: Nanosyn kinase panel” (2012).
